# Hit rate of the full screen: of about 10,000 compounds, about 25 (0.2%) were called active. Entries that show only a call come without a potency. This is one part of a sample in which actives are shown more often than they occur. Potency and affinity values are given separately. Values without a mark were called inactive.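 Rule for the calls: active = top tenth filtered wells with inhibition above zero that passed visual or statistical confirmation; inactive = the rest, including hits rejected on review.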
# Assay: suppression of endothelial VCAM-1 upregulation – imaging, high-content imaging, pooled HUVEC, TNFa stimulus (AID 456);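 for inhibition: VCAM-1 immunofluorescence minus red nonspecific channel after plate median normalization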
# Conditions: HUVEC TNFa-induced VCAM-1 surface expression, immunofluorescence imaging;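 compounds screened at 5 µM final in the well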
row,SMILES,inhibition
1,CCOC(=O)c1c(NC(=O)CSc2nnc(-c3cccnc3)o2)sc(C)c1C,inactive
2,CC1(C)C(c2ccccc2)=NC(c2ccccc2)N1O (stereo not given),inactive
3,Cc1cc(NCCN2CCOCC2)n2nc(C)c(-c3ccccc3)c2n1,inactive
4,COc1ccccc1N1CCN(C(=O)CSc2nc3ncnc(N)c3[nH]2)CC1,inactive
5,COc1ccccc1-c1noc(-c2ccco2)n1,inactive
6,O=C(COC(=O)c1ccc(S(=O)(=O)Nc2ccccc2)cc1)NCCN1C(=O)CSC1=O,inactive
7,CC(=O)Nc1nc(C)c(-c2csc(Nc3ccc(O)cc3)n2)s1,inactive
8,COCc1nnc(NC(=O)CCCOc2ccccc2)s1,inactive
9,CCCN1CCN(CCCNC(=O)Cn2nc(-c3ccc(Cl)cc3)ccc2=O)CC1,inactive
10,CCOC(=O)c1c(C)oc2ccc(O)c(CN(C)C)c12,inactive
11,CCC1CCCCN1CCCNC(=O)CC1Oc2ccc(C)cc2NC1=O (stereo not given),inactive
12,Cn1c(-c2ccc(F)cc2)cnc1SCC(=O)Nc1ccccc1N1CCOCC1,inactive
13,C#CCN1C(=O)C(O)(CC(=O)c2cccc(OC)c2)c2ccccc21 (stereo not given),inactive
14,CN(C)CCCN1c2ccccc2CCc2ccccc21,inactive
15,CCOc1ccc(-n2cc(C(=O)Nc3cccc(C)n3)c3cc(OC)c(OC)cc3c2=O)cc1,inactive
16,O=C(CN(c1ccccc1)S(=O)(=O)c1ccccc1)N1CCN(Cc2ccc3c(c2)OCO3)CC1,inactive
17,c1cc2c(cc1Nc1nc(-c3ccc4c(c3)OCO4)cs1)OCCO2,inactive
18,COc1ccc(Cn2c(N)c(C#N)c3nc4ccccc4nc32)cc1OC,inactive
19,COCCn1c(COc2ccc(Cl)cc2)nnc1SCC(N)=O,inactive
20,Cc1cc(NC(=O)CSc2nnc(COc3cccc(C)c3C)n2Cc2ccco2)no1,inactive
21,O=C(NCCN1CCOCC1)c1csc2c1CCCC2,inactive
22,COc1ccc2ccccc2c1CN1CCN(C)CC1,inactive
23,CCC(c1c(C)n(C)n(-c2ccccc2)c1=O)c1c(C)n(C)n(-c2ccccc2)c1=O,inactive
24,Cc1ccccc1-c1nc2ccccc2c(=O)n1C1CCS(=O)(=O)C1 (stereo not given),inactive

row,SMILES,inhibition
1,O=C(CC1Oc2ccccc2NC1=O)NCCCN1CCOCC1 (stereo not given),inactive
2,Cc1cc(C)n(C(=O)C23CC4CC(CC(C4)C2)C3)n1,inactive
3,N#Cc1c2n(c(=O)[nH]c1=O)CCCCC2,inactive
4,O=C(CN(Cc1ccc(F)cc1)C(=O)Cn1nnc2ccccc21)NCC1CCCO1 (stereo not given),inactive
5,CCOC(=O)N1CCN(CC(O)COc2ccccc2C(C)CC)CC1 (stereo not given),inactive
6,CCCC(=O)O[C@]1(C(=O)CCl)[C@@H](C)C[C@H]2[C@@H]3CCC4=CC(=O)C=C[C@]4(C)[C@@]3(F)C(=O)C[C@@]21C,inactive
7,COc1ccccc1C(=O)Nc1ccc(S(=O)(=O)N2CCCC2)cc1,inactive
8,CCOC(=O)CSc1nc2ccccc2c(=O)n1CCN1CCOCC1,inactive
9,CCCC1(C(=O)OCC)NC(c2ccc(N(C)C)cc2)C2C(=O)N(c3ccccc3)C(=O)C21 (stereo not given),inactive
10,Cc1c(NC(=O)Cn2nc(C(=O)O)c3ccccc3c2=O)c(=O)n(-c2ccccc2)n1C,inactive
11,COc1ccc2cc3cc(C(=O)NCC4CCCO4)oc3nc2c1 (stereo not given),inactive
12,O=C(CSc1nnc(-c2cccnc2)o1)Nc1ccccn1,inactive
13,COC(=O)C1=C(C)n2nnnc2NC1c1ccc(Cl)cc1 (stereo not given),inactive
14,CN(C)c1ccc(C(=O)OCC(=O)NC2CCCCC2)cc1,inactive
15,CCOc1ccc(N(CC(=O)NC2CCCC2)S(=O)(=O)c2c(C)[nH]c(=O)[nH]c2=O)cc1,inactive
16,CCCCN(CCCC)CCn1cnc2c([nH]c3ccc(OC)cc32)c1=O,inactive
17,O=C(/C=C1\NC2(CCCC2)Cc2ccccc21)N1CCOCC1,inactive
18,CCCCn1cnc2c(c1=O)c1nc3ccccc3nc1n2Cc1ccc2c(c1)OCO2,inactive
19,COC(=O)c1cc(=O)n(Cc2ccc3c(c2)OCO3)c(=Nc2ccccc2)s1,96.4%
20,COC(=O)c1cc(Oc2ccc(C(=O)OC)cc2N)cc(C(=O)OC)c1,inactive
21,Cc1ccc2c(c1)NC(=O)C(CC(=O)NC1CCCCC1C)O2 (stereo not given),inactive
22,Cn1c(=O)cc(OCCCC(=O)N2CCCCC2)c2ccccc21,102%
23,CS(=O)(=O)N1CCN(c2ccccc2NC(=O)c2cccs2)CC1,inactive
24,O=S(=O)(c1ccc2ccccc2c1)N1CCCCC1,inactive

row,SMILES,inhibition
1,CCOC(=O)Nc1cc(OCC)c(NC(=O)C2CC2)cc1OCC,inactive
2,O=S1(=O)C=C(Sc2nnc(-c3ccccc3)o2)c2ccccc21,inactive
3,Cc1csc(NC(=O)CCCSc2nc3ccccc3s2)n1,inactive
4,CCOCCCNC(=O)C1CCCN(S(=O)(=O)CC)C1 (stereo not given),inactive
5,Cc1ccc2cc(C(c3nnnn3C3CCCC3)N3CCN(c4ccc(F)cc4)CC3)c(=O)[nH]c2c1 (stereo not given),inactive
6,CCOc1ccc(C(c2nnnn2Cc2ccccc2)N2CCN(C(=O)c3ccco3)CC2)cc1 (stereo not given),inactive
7,COc1ccccc1N1CCN(C(=O)c2cc(C3CC3)on2)CC1,inactive
8,O=C(c1csc2ccccc12)N1CCCCCC1,inactive
9,COc1ccc(C)cc1-n1c(N)c(C#N)c(C#N)c1-c1ccc(OC)c(OC)c1OC,77% (active)
10,CCOc1ccc2cc(C#N)c(SCC(=O)N3CCCC3)nc2c1,inactive
11,c1ccc(OCCCn2nnc(-c3cccnc3)n2)cc1,inactive
12,O=C(CCn1c(=O)oc2ccccc21)NCCN1CCOCC1,inactive
13,COC(=O)c1c(N)sc(C(=O)N2CCOCC2)c1C,inactive
14,O=C(CSc1nnc(-c2ccccc2)o1)N1CCN(c2ccccc2)CC1,inactive
15,COc1ccc(OC)c(NC(=O)CS(=O)(=O)c2ccccc2)c1,inactive
16,Cc1cc(-c2ccccc2)c(C#N)c(N)n1,inactive
17,CCC(=O)O[C@]1(C(=O)CCl)[C@@H](C)C[C@H]2[C@@H]3CCC4=CC(=O)C=C[C@]4(C)[C@@]3(F)[C@@H](O)C[C@@]21C,78.5% (active)
18,O=C(NCCC1=CCCCC1)C1CC(=O)N(C2CCCCCC2)C1 (stereo not given),inactive
19,Cc1nc2ccccn2c(=O)c1CCN1CCC(C(=O)c2ccc(F)cc2)CC1,inactive
20,O=C(NCCN1CCOCC1)c1ccc2c(c1)N(Cc1ccccc1)C(=O)CS2,inactive
21,O=C(Nc1ccccc1N1CCN(C(=O)c2ccc(Cl)cc2)CC1)c1cc2ccccc2o1,inactive
22,CN(c1cccc(NC(=O)COc2ccccc2)c1)S(C)(=O)=O,inactive
